We go through 38 compounds from the supplement of paper PMC7866885, “A novel bicyclic 2,4-diaminopyrimidine inhibitor of Streptococcus suis dihydrofolate reductase” (PeerJ, 2021).

Structures are written as SMILES. ± gives the standard deviation.

The assay has as its system Streptococcus suis HE06. Briefly: percent growth relative to DMSO control; higher = less growth inhibition. The settings on record: 10 µM; incubation time 18 h. Here is the method: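 CLSI broth microdilution: 5x10^4 CFU of Streptococcus suis (strain P1/7 or HE06) incubated with 10 µM Pathogen Box compound in cation-adjusted Mueller Hinton broth, 37 °C, 5% CO2, 18 h. Growth read as OD600 and expressed as percent of the DMSO-treated control (100%); mean ± SD of three independent experiments.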
Regarding `CCN(CC)S(=O)(=O)c1ccc(C(=O)Nc2cc(C)nn2-c2nc(C)c(C)c(=O)[nH]2)cc1`, the percent growth stood at 0.274 ± 0.47%. In the case of `OCCc1ccc(Nc2nccc(-c3nnc4ccccn34)n2)cc1` it was 92.9 ± 6.6%. `COc1cccn2c(C(=O)N3CCCCC3)c(C(F)(F)F)nc12` registered a percent growth of 111 ± 22%.

Regarding `COc1ccc(C2(C(=O)Nc3ccc(Br)cc3)CCCC2)cc1`, the percent growth is 120 ± 25%. In the case of `CC[C@@H]([C@H](C)O)n1ncn(-c2ccc(N3CCN(c4ccc(OC[C@@H]5CO[C@@](Cn6cncn6)(c6ccc(F)cc6F)C5)cc4)CC3)cc2)c1=O` it was 76.2 ± 4.8%. In the case of `COc1cc(C2=NCCN2)ccc1-c1cn(-c2cccc(C3=NCCN3)c2)nn1` it was 82.9 ± 23%. In the case of `O=C(Nc1ccccc1)c1ccc(-c2cc3ccncc3cc2OC2CCNCC2)s1` it was 85.8 ± 20%; in that of `COC(=O)c1ccc(F)cc1NS(=O)(=O)c1cccc(-c2cnn(Cc3ccccc3)c2)c1`, 99.6 ± 8.2%. Compound `Cc1nnc(NC(=O)c2cn(-c3ccccc3)nc2-c2ccccc2C)o1` gave a percent growth of 0.31 ± 0.38%. In the case of `N#Cc1nc(-c2ccccc2F)oc1NCCc1ccccc1` it was 113 ± 30%.

`COc1ccc(C2=NN(C3CCCCCC3)C(=O)C2(C)C)cc1OCCCCOc1ccc(-c2nn[nH]n2)cc1` displayed a percent growth of 2.58 ± 3.1%.

`Cc1ccc2cc(C3NC(=O)c4ccccc4N3)c(Cl)nc2c1` (stereo not drawn) returned a percent growth of 72.4 ± 16%. Take `CNC(=O)C1Cc2ccccc2N1C(=O)Cc1ccc(F)cc1` (stereo not drawn): the percent growth amounted to 96.6 ± 1.8%.

On to `CC(C)n1nc(-c2cc3c(Cl)cccc3[nH]2)c2c(N)ncnc21`, for which the percent growth came out at 112 ± 45%. In the case of `CCc1nc2ccc(C(=O)NCc3ccc4c(c3)OCO4)cn2c1N(C)Cc1cccs1` it was 122 ± 67%; in that of `c1csc(-c2cnc3sc(NCC4CCOCC4)nn23)c1`, 109 ± 22%. In the case of `N=C(N)c1ccc(-c2cc(-c3ccccc3)on2)cc1` it was 85.2 ± 3%; in that of `CCCCCCCCCCCCCCCCOP(=O)([O-])OCC[N+](C)(C)C`, 117 ± 7.1%. `CCc1ccc(S(=O)(=O)Nc2cc(CN3CCN(CCC(C)C)CC3)ccc2C)cc1` had a percent growth of 95.7 ± 12%. In the case of `COC(=O)Nc1nc2cc(C(=O)c3ccccc3)ccc2[nH]1` it was 86 ± 8.2%; in that of `Cc1cc(C)nc(-n2nc(C)cc2Nc2ccccc2)n1`, 0.964 ± 1.7%. In the case of `Cc1cc(C(=O)Nc2ccc(-c3ccccc3)cc2)no1` it was 103 ± 36%; in that of `Cc1cccc(-c2nc(Nc3ccncn3)c3sccc3n2)n1`, 0.0155 ± 0.027%; in that of `O[C@@H](c1cc(C(F)(F)F)nc2c(C(F)(F)F)cccc12)[C@H]1CCCCN1`, 94 ± 6.1%. In the case of `CCN(CC)CCCCCCNc1cc(OC)cc2c(C)ccnc12` it was 81.6 ± 14%; in that of `COc1ccc(Oc2ccc([C@@H](C)N(C)c3ncc4c(N)nc(N)nc4n3)cc2)cc1`, 104 ± 32%; in that of `Cc1ccc2[nH]c(C3CCCNC3)c(-c3ccncc3)c2c1` (stereo not drawn), 108 ± 31%.

Compound `Cc1cc(NC(=O)c2ccc(Oc3ccc(Cl)cc3O)o2)no1` gave a percent growth of 108 ± 22%. Regarding `CS(=O)(=O)c1ccccc1C(=O)N(Cc1ccccc1)c1ccccc1`, the percent growth was 115 ± 7.9%. In the case of `CCc1nc2ccc(Cl)cn2c1C(=O)NCc1ccc(N2CCC(c3ccc(OC(F)(F)F)cc3)CC2)cc1` it was 89.9 ± 15%; in that of `Nc1ncc(-c2ccc(C(F)(F)F)nc2)cc1-c1ccc(C(F)(F)F)nc1`, 98.8 ± 13%. In the case of `COC(=O)c1c(NC(=O)c2cc3ccccc3oc2=O)sc2c1CCN(Cc1ccccc1)C2` it was 84.2 ± 11%; in that of `O=C(Nc1cccc(-c2ccc(NCCCN3CCCC3)nc2)c1)c1ccccc1`, 96.7 ± 23%; in that of `c1ccc(-c2[nH]c3ccccc3c2C(c2ccccn2)N2CCCC2)cc1` (stereo not drawn), 88.5 ± 4.3%. In the case of `Cc1nn2c(=O)c3c([nH]c2c1-c1ccc(Cl)cc1)CCCC3` it was 0.386 ± 8.7%; in that of `CCC(NC(=O)c1ccccc1NC(=O)c1ccc(C)cc1)C(=O)OC` (stereo not drawn), 92 ± 4.7%. Take `O=C(NCCc1ccccc1)c1cc(-c2cccnc2)cnc1NCC1CC1`: the percent growth was 88.2 ± 20%. For `O=C(OCc1ccccc1)N1CCC(c2cc(-c3ccncc3)c(-c3ccc(F)cc3)[nH]2)CC1`, the percent growth was 126 ± 61%.
